ALDH1A1 inh: blocks purified human ALDH1A1 activity | P00352 | Purified ALDH1A1, NADH fluorescence, propionaldehyde substrate | Potency, µM (top dose mostly 75.3 µM), without a hit: at the top dose activity, negative = inhibition, usual class: inhibitors | 220,000 compounds, 7.3% hits; active = well fitted inhibition curve with a large enough effect, not every such curve was filed as active; inconclusive = small, poorly fitted or top-dose-only effect, or another doubt; inactive = no such curve, though single readings can be large or run the other way;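 also: potency is read from the fitted curve at half-maximal effect; plate controls were no enzyme wells and a reference inhibitor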
Target sequence (P00352 whole entry, looked up): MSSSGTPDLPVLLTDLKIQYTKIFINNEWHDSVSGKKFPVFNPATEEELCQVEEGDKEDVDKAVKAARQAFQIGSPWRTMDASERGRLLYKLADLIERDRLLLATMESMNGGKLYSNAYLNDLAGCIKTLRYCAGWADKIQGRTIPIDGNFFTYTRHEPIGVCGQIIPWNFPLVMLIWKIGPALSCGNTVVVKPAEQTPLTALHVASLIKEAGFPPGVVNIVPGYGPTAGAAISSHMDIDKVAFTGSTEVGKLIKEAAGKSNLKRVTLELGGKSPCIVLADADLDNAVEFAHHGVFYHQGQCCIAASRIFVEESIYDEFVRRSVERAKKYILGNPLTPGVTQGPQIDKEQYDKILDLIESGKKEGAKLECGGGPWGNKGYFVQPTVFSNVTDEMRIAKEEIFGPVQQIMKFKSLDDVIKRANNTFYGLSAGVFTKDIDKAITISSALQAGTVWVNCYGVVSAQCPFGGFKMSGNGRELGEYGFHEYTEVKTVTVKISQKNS
HttQ103 aggreg: inhibitors of mutant huntingtin aggregate formation in PC12 cells; 220,000 compounds, 1.1% hits; PC12 HttQ103-GFP aggregates, Acumen cytometry, 40 h; Potency, µM (series often up to 46.1 µM), without a hit: at the top dose activity change, negative = inhibition, most hits filed as inhibitors; also: potency is read from the fitted curve at half-maximal effect; % is scaled to controls: 0 for no effect and ±100 for the full control effect; nearly all actives have a fitted effect of over 60% in size
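Quantitative HTS on tebufenozide-induced (100 nM) PC12 cells stably expressing polyQ103 Huntingtin exon 1–GFP. Reduction of bright GFP aggregates, detected by laser scanning cytometry after lysis, identified actives across the titration.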
CBFb RUNX1 block: inhibitors of human CBF-beta and RUNX1 interaction; AlphaScreen CBFb-His/RUNX1-biotin binding, biochemical; Potency, µM (titrated, usually from 59.8 µM), for the others: top-dose activity, negative = inhibition, actives largely listed as inhibitors; 230,000 tested, under 10 active; AID 1477; also: % of control where 0% means no effect
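Proteins preincubated together for 20 min at RT before compound addition; 15 min later, nickel and streptavidin beads were added and left 90 min prior to AlphaScreen measurement.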
HPGD inh: inhibitors of human 15-hydroxyprostaglandin dehydrogenase (HPGD); 150,000 compounds, 4.3% hits; Potency, µM, for the others: at the highest dose activity change, negative = inhibition, actives largely listed as inhibitors; AID 894; purified HPGD, NADH fluorescence kinetic, PGE2 substrate; active = well fitted inhibition curve with a large enough effect, not every such curve was filed as active; inconclusive = small, poorly fitted or top-dose-only effect, or another doubt; inactive = no such curve, though single readings can be large or run the other way; also: potency is read from the fitted curve at half-maximal effect; % is scaled to controls: 0 for no effect and ±100 for the full control effect
Target sequence (P15428 whole entry, looked up): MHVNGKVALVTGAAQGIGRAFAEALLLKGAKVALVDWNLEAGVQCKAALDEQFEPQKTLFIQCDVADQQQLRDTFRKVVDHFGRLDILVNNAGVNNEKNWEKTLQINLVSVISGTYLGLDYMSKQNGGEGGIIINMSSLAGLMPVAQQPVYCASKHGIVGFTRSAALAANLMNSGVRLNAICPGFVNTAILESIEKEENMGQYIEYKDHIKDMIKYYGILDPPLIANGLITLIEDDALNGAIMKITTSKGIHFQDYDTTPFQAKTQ
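NADH formation kinetics: reaction with 30 uM PGE2 and 1 mM NAD+ (final), 20 nM enzyme, Tris-HCl pH 8 with Tween 20, after 15 min compound preincubation at room temperature. Fluorescence change, last versus first of five reads.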
PNC assembly inh: blocks assembly of the perinucleolar compartment; PC3M PTB-GFP, PNC prevalence imaging, 16 h; active compounds read low; activity change (PNC), negative = inhibition, % at 10 µM; 140,000 compounds, 3.1% hits; AID 2417;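 active = readout at or below -70, meaning at least 70% loss of cells showing the perinucleolar compartment, a nuclear body marking cancer cells; inconclusive = readout between -30 and a set limit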;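 also: plate controls were DMSO wells for no effect and camptothecin positive control wells for full effect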
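Compounds are pinned in duplicate onto adhered PC3M cells stably expressing GFP-tagged PTB and incubated 16 h at 37 C. Cells are then fixed, nuclei stained with Hoechst, and PNC-positive cells counted.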
HTT ATP protect: protects HTT-Q103 PC12 cells, measured by ATP | PC12 HTT-Q103 induced, cytoprotection, ATP luminescence, 40 h | Potency, µM (doses to about 56.4 µM), for inactives: cytoprotection (ATP increase), actives largely listed as activators | 230,000 compounds, 0.14% hits | AID 1471; also: potency is read from the fitted curve at half-maximal effect; % of control where 0% means no effect; nearly all actives have a fitted effect of over 45% in size
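Readout: ATPlite luminescence (ATP level). Model: stable PC12, inducible Htt exon1 Q103-GFP. Inducer: tebufenozide, 100 nM final. Compounds: dose series. No G418 in medium.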
* hit, by the source's call; ? = inconclusive; . = no result shown; [ ] = another dose, or the depositor's remark. Most compounds without a hit are left out; they make up all but 11% or so of the library. Unless noted, calls follow the shape of the dose curve; as a rule, active = well fitted curve in the direction sought with a large enough effect; inconclusive = small, poorly fitted or top-dose-only effect, or another doubt; inactive = no such curve, though single readings can be large; an effect the other way counts as inactive or inconclusive.

SMILES | ALDH1A1 inh | HttQ103 aggreg | CBFb RUNX1 block | HPGD inh | PNC assembly inh | HTT ATP protect
[O-]/[N+](=C\c1ccc(OC(F)F)cc1)c1ccccc1 | 7.94µM* | 12.9% | -0.6% | -23.8% | 43.6 | -16.6%
O=c1c(-c2ccc(Cl)cc2)nc2cnc(N3CCNCC3)nc2n1Cc1cccs1 | ? | . | . | . | . | 23.6%
Cc1sc2nc3n(c(=O)c2c1C)NC(=O)CC3 | 5.8% | 2.6% | -2.9% | -13.2% | -100.0* | -1.9%[10 µM]
CN(C)S(=O)(=O)c1cc(NC(=O)Cn2ccsc2=N)ccc1Cl | 9.5% | 18.7% | 3.5% | . | . | -34.8%
O=C(O)c1[nH]c(=O)[nH]c(=O)c1CN1CCCCC1 | 8.9%[13.5 µM] | . | . | -10.0% | . | -2.5%[10 µM]
O=C(COC(=O)c1ccc2ccccc2n1)Nc1ncc(C(F)(F)F)cc1Cl | 11.5% | 7.5% | -3.6% | -4.4% | -1.2 | -13.9%
Cc1ccc(NC(=O)c2ccncc2)cc1S(=O)(=O)N(C)C | -0.8% | -24.8% | 0.5% | -8.2% | -5.2 | -5.2%[10 µM]
COc1ccc(-n2c(Cc3cccn3C)nnc2SCC(=O)Nc2ccc3c(c2)OCO3)cc1 | 14.1µM* | 9.9% | ? | -18.4% | 96.6 | -4.2%
COc1ccc(C2C(C(C)=O)=C(O)C(=O)N2c2ccc(Br)cn2)cc1 (configuration not stated) | -15.4% | -26.2% | -6.1% | -12.9% | -19.1 | -17.9%
CCOC(=O)C1(CCOc2ccccc2)CCN(Cc2ccc(C)o2)CC1 | 17.8µM* | 6.9%[9.22 µM] | 3.4% | . | . | 23.9%[10 µM]
CCC(C)/C(C)=N/NC(=O)c1ccc(COc2ccc(Cl)c(C)c2)cc1 (configuration not stated) | 12.6µM* | 0.3% | 10.7% | -14.7% | -134.0* | -0.9%[10 µM]
COc1ccc(O)c(-c2cc(-c3ccccc3[N+](=O)[O-])[nH]n2)c1 | 0.2% | 8.2% | -11.3% | 22.4µM* | -24.5 | .
COC(=O)C/C=C\[C@@H](C)[C@@H](/C=N\OC[C@@H](O)COCc1ccco1)NS(=O)(=O)c1ccc(C)cc1 | -5.9%[13.5 µM] | . | 13.2%[13.1 µM] | . | . | -10.9%[10 µM]
Cc1ccc(-n2c(C)cc(C(=O)CN3CCCCC3)c2C)cc1 | -24.2% | 2.5% | -6.3% | 12.6µM* | ? | 6.2%[10 µM]
O=C(Nc1cccc(O)c1)c1cc(S(=O)(=O)N2CCCC2)ccc1Cl | 5.01µM* | ? | -1.0% | -6.6% | -6.1 | 13.5%[10 µM]
CC(=O)Nc1ccc(NC(=O)COc2c(C)cc(Br)cc2C)cc1 | -5.1% | 16.6% | 7.0% | . | . | 25.8%
CCC(=O)NNC(=S)NC(=O)c1ccc(C)cc1 | 20µM* | -16.1%[9.22 µM] | -10.5% | . | . | -3.4%[10 µM]
COc1cccc(/C=C2\C(=O)C(=O)c3ccccc32)c1 | ? | 7.9%[9.22 µM] | -8.1% | 3.55µM* | ? | 5.0%
CC(C)COC(=O)NCCCOC(=O)Nc1ccccc1 | 22.4µM* | 6.6% | -0.4% | -11.0% | 4.5 | -6.4%[0.074 µM]
O=C(NCCCO)c1ccc2nc(-c3ccco3)c(-c3ccco3)nc2c1 | ? | -5.4% | . | . | . | 9.6%[10 µM]
CCC1=NC(c2ccc(OC)cc2OC)N(O)C1(C)C (configuration not stated) | 8.91µM* | 0.7% | 6.1% | -11.2% | 12.6 | -26.4%
CCCN1C(=O)C(O)(C/C(C)=N/O)c2ccccc21 (configuration not stated) | 14.2% | 5.2% | -1.4% | -0.2% | 16.8 | -5.3%
COCCCn1c(=O)/c(=C\c2ccccc2OC(F)F)s/c1=C(/C#N)C(=O)N1CCOCC1 | 6.31µM* | 15.4% | 2.3% | . | . | -38.0%
Cn1nnnc1SCC(=O)N1c2ccccc2Sc2ccccc21 | 5.1% | -2.1% | 4.8% | -10.3% | ? | -11.4%
CCCCOc1ccc(CN2CCC(O)CC2)cc1 | 31.6µM* | 1.9% | -4.1% | -19.5% | -100.0* | 9.1%
SMILES | ALDH1A1 inh | HttQ103 aggreg | CBFb RUNX1 block | HPGD inh | PNC assembly inh | HTT ATP protect
O=C(c1cc(C(F)(F)F)cc(C(F)(F)F)c1)N1CCC2(CCCN(c3ccncc3)C2)CC1 | 15.5% | . | . | -16.0% | . | -47.1%
Cc1cc(C)c2c(C)c(C(=O)NCc3ccncc3)oc2c1 | 1.2% | 10.9% | -1.8% | -24.1% | -100.0* | 21.9%[10 µM]
CCOCCCNC(=O)c1ccc2c(c1)ncn2C1CCCC1 | ? | -0.3% | -1.4% | 17.8µM* | -22.6 | 18.0%[10 µM]
Cc1ccc(-c2csc(NC(=O)CSc3nc(C)cc(=O)[nH]3)n2)cc1 | ? | -18.6% | -11.5% | 28.2µM* | -89.1* | 9.2%[10 µM]
O=C(NCC1CCCO1)C1c2ccccc2Oc2ccccc21 (configuration not stated) | 8.7% | 12.6%[9.22 µM] | -2.4% | . | . | 7.1%[10 µM]
O=C(CN1CCN(S(=O)(=O)c2ccc(Br)cc2)CC1)Nc1ccc(F)cc1F | -1.8% | -14.5% | 2.7% | -0.7% | ? | 17.9%[10 µM]
CCCCC1(C)NC(=O)N(CC(=O)Nc2ccc(S(=O)(=O)N3CCOCC3)cc2)C1=O (configuration not stated) | 3.16µM* | 15.1% | 1.0% | -11.2% | -87.1* | 4.5%[10 µM]
CC1(O)C(=O)C=C2C=C3CCCN3C=C2C1=O (configuration not stated) | ? | . | 5.3%[13.1 µM] | . | . | -14.9%[10 µM]
CN(C)Cc1ccccc1-c1nc(NC2CCNCC2)c2ccccc2n1 | -10.7% | . | . | . | . | -133.6%
CNc1cc([N+](=O)[O-])ccc1N/C=C/C(=O)c1ccc2c(c1)OCO2 | 12.6µM* | 21.0% | -12.5% | -16.1% | -118.2* | .
CCOC(=O)CN1C(=O)S/C(=C/c2ccc3c(c2)n(C)c(=O)n3C)C1=O | ? | -11.8% | 1.7% | -19.5% | -1.3 | .
Cc1nc(SCC(=O)c2ccc(Cl)s2)c2oc3ccccc3c2n1 | ? | -0.1% | -0.2% | 2.24µM* | -24.7 | -1.5%
CC1(C)CC(=O)C=C(N2CCN(C3=CC(=O)CC(C)(C)C3)CC2)C1 | 20µM* | -19.8% | 2.4% | -10.9% | ? | 21.5%[10 µM]
CC(Cl)C(=O)NC(=O)NC12CC3CC(CC(C3)C1)C2 (configuration not stated) | 1.6% | ? | 2.1% | . | 30.1 | -15.3%[10 µM]
FC(F)(F)c1cc(-c2cccs2)nc(-n2cc(Cl)cn2)n1 | ? | -19.0% | 8.6% | ? | 17.0 | 4.3%
